“And” between values parts separate entries of the source, which are not always exact repeats. Equal values may be shown once. The source made the active and inactive calls. Unless noted, calls come from the whole dose curve; as a rule, active = well fitted curve in the direction sought with a large enough effect in the repeat runs; inconclusive = weak or mixed curves; inactive = no such curve, though single readings can be large; an effect the other way counts as inactive or inconclusive.

Results on 9 compounds are retold here after PubChem BioAssay (Tox21).

Experiment [1] is described as follows: qHTS assay to identify small molecule antagonists of the thyroid receptor (TR) signaling pathway - cell viability counter screen (AID 743064). Note: nearly all actives have a fitted effect of over 50% in size. Note: potency is the fitted concentration of half-maximal effect. In a few lines: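 Rat GH3 pituitary tumor cells stably expressing two TR response elements driving luciferase were plated, rested 4 h, then dosed with library compounds and T3 (1 nM final). After 23.5 h at 37 °C, CellTiter-Fluor was added for 30 min and fluorescence recorded.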
For orientation: qHTS replaces the single test concentration by a dilution series.

Experiment [2] is described as follows: qHTS assay to identify small molecule antagonists of the thyroid receptor (TR) signaling pathway (AID 743065). Note: nearly all actives have a fitted effect of over 55% in size. Note: potency is the fitted concentration of half-maximal effect. The gist of the method:
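GH3.TRE-Luc rat pituitary cells (two TREs driving luciferase) were dosed with compound, then stimulated with 1 nM T3 (final) for 23.5 h at 37 C. ONE-Glo luminescence was the read-out, with CellTiter-Fluor fluorescence as the cytotoxicity counter-screen.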

For experiment [3], the target named is Estrogen receptor (Homo sapiens) (UniProt P03372). Nature of the experiment: qHTS assay to identify small molecule antagonists of the estrogen receptor alpha (ER-alpha) signaling pathway (AID 743069; active = well fitted curve in the direction sought with a large enough effect in the signal ratio in the repeat runs, not every such curve was filed as active; inconclusive = weak or mixed curves, or effect the other way; inactive = no such curve, though single readings can be large or run the other way; the % refers to the signal ratio; note: potency is the fitted concentration of half-maximal effect). In a few lines: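 Reporter cells (ER-alpha-bla, HEK293 background) are conditioned overnight in stripped-serum medium (2% charcoal-stripped FBS). Compound and 17beta-estradiol exposure runs 18 hr at 37C, 5% CO2.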
Chain of Estrogen receptor (Homo sapiens) (P03372 whole entry, looked up): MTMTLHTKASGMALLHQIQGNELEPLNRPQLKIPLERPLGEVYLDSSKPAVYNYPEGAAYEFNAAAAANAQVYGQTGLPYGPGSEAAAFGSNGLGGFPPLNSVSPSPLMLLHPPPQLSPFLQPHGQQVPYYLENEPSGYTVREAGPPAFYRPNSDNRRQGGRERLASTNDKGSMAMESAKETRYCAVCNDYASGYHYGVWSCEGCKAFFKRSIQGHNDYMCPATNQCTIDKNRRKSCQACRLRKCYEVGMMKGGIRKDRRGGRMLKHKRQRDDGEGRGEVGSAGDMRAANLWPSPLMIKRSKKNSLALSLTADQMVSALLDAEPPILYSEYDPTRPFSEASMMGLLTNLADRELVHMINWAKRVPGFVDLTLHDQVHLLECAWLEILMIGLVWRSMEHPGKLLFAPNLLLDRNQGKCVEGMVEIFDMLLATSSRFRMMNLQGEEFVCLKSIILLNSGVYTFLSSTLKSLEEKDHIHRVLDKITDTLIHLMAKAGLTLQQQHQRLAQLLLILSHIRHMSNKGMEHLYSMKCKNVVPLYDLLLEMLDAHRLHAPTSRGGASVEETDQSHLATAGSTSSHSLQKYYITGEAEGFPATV

The target is the same in experiment [4]. Nature of the experiment: qHTS assay to identify small molecule agonists of the estrogen receptor alpha (ER-alpha) signaling pathway (AID 743075; calls by dose curve;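 note: HEK293 GripTite cells with ER-alpha and UAS-driven beta-lactamase reporter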).
A short description of experiment [5]: qHTS assay to identify small molecule antagonists of the estrogen receptor alpha (ER-alpha) signaling pathway using the BG1 cell line (AID 743080; calls by dose curve;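 note: BG1 cells stimulated with 17beta-estradiol alongside compound; nearly all actives have a fitted effect of over 25% in size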; note: potency is the fitted concentration of half-maximal effect). In a few lines:
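BG1-Luc-4E2 cells (endogenous full-length ER-alpha, stable 4×ERE-luciferase) were starved 5 days in phenol-red-free medium with 10% charcoal-stripped FBS, plated 24 h, then given compound plus 17beta-estradiol for 21.5 h at 37 C; ONE-Glo luminescence read after 30 min.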

A short description of experiment [6]: qHTS assay to identify small molecule antagonists of the estrogen receptor alpha (ER-alpha) signaling pathway using the BG1 cell line - cell viability counter screen (AID 743081).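 Note: compound given together with 17beta-estradiol as the ER stimulus; nearly all actives have a fitted effect of over 45% in size.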 Note: potency is the fitted concentration of half-maximal effect.
Experiment [7] concerns the target Aromatase (Homo sapiens) (UniProt P11511). Briefly: qHTS assay to identify aromatase inhibitors (AID 743083). Note: nearly all actives have a fitted effect of over 55% in size. Note: potency is the fitted concentration of half-maximal effect.
Experiment [8] can be described thus: qHTS assay to identify aromatase inhibitors - cell viability counter screen (AID 743084).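 Note: cells stimulated with testosterone during compound exposure; nearly all actives have a fitted effect of over 55% in size.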 Note: potency is the fitted concentration of half-maximal effect.
A short description of experiment [9]: qHTS assay to identify small molecule that activate the aryl hydrocarbon receptor (AhR) signaling pathway - cell viability counter screen (AID 743086). Note: nearly all actives have a fitted effect of over 45% in size. Note: potency is the fitted concentration of half-maximal effect. The gist of the method:
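HepG2-AhR-luc (HG2L7.5c1) cells, 4000/well, treated 24 h at 37 C with compound; viability measured as CellTiter-Fluor fluorescence after 30 min in the same wells as the luciferase read.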

Experiment [10] in a line: qHTS assay to identify small molecule antagonists of the estrogen receptor alpha (ER-alpha) signaling pathway - cell viability counter screen (AID 743074; calls by dose curve;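 note: HEK293 cells carrying ER-alpha-UAS-bla reporter stimulated with 17beta-estradiol; nearly all actives have a fitted effect of over 45% in size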; note: potency is the fitted concentration of half-maximal effect).
Experiment [11] concerns the target Estrogen receptor (Homo sapiens) (UniProt P03372). Briefly: qHTS assay to identify small molecule agonists of the estrogen receptor alpha (ER-alpha) signaling pathway using the BG1 cell line (AID 743079). Note: nearly all actives have a fitted effect of over 20% in size. Note: potency is the fitted concentration of half-maximal effect.
The target of experiment [12] is Aryl hydrocarbon receptor (Homo sapiens) (UniProt P35869). Nature of the experiment: qHTS assay to identify small molecule that activate the aryl hydrocarbon receptor (AhR) signaling pathway (AID 743085).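 For activation: HG2L7.5c1 human HepG2 liver cells with stably integrated DRE-driven firefly reporter; series mostly up to about 70 µM.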 Note: nearly all actives have a fitted effect of over 15% in size. Note: potency is the fitted concentration of half-maximal effect. In a few lines: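 Compounds were tested in HepG2 hepatocellular carcinoma cells harbouring a stably integrated luciferase gene under control of 20 DREs. Increased reporter signal after 24 h treatment at 37C was taken as AhR activation.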
Chain of Aryl hydrocarbon receptor (Homo sapiens) (P35869 whole entry, looked up): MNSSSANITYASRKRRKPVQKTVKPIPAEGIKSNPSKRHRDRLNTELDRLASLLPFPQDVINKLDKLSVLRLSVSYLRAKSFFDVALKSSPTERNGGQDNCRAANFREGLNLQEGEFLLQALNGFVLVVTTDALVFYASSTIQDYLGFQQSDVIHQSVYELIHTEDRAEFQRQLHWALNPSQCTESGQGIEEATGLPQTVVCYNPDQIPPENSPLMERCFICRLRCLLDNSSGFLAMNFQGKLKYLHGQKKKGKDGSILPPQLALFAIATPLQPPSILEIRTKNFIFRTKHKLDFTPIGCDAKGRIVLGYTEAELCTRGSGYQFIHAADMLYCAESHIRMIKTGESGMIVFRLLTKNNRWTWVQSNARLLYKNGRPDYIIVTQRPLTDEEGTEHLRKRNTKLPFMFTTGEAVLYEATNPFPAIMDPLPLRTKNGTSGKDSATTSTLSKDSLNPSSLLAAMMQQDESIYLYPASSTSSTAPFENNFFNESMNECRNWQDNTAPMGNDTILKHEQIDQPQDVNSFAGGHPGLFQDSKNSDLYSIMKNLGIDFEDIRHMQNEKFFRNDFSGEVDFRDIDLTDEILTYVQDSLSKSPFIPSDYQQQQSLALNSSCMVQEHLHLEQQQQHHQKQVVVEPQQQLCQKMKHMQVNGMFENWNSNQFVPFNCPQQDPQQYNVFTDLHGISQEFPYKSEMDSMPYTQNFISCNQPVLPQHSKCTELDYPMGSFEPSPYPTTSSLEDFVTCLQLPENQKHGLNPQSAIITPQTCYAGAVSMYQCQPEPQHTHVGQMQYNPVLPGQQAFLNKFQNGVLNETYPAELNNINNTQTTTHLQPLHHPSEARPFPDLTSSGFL

Experiment [13] addresses Peroxisome proliferator-activated receptor gamma (Homo sapiens) (UniProt P37231). Nature of the experiment: qHTS assay to identify small molecule agonists of the peroxisome proliferator-activated receptor gamma (PPARg) signaling pathway (AID 743094; active = well fitted activation curve with a large enough effect in the signal ratio in the repeat runs, not every such curve was filed as active; inconclusive = weak or mixed curves, or effect the other way; inactive = no such curve, though single readings can be large or run the other way; the % refers to the signal ratio; note: potency is the fitted concentration of half-maximal effect). The gist of the method:
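Following 5 h plating at 37C, PPARg-bla HEK293H cells receive compound or DMSO for 17 h; fluorescence intensity is recorded after LiveBLAzer B/G loading for 1 h at room temperature.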

Experiment [14] relates to thyroid hormone receptor (rat, GH3 cells). Nature of the experiment: qHTS assay to identify small molecule agonists of the thyroid receptor (TR) signaling pathway (AID 743066; calls by dose curve).
Experiment [15] is described as follows: qHTS assay for small molecule agonists of the antioxidant response element (ARE) signaling pathway (AID 743202; active = well fitted activation curve with a large enough effect in the signal ratio in the repeat runs, not every such curve was filed as active; inconclusive = weak or mixed curves, or effect the other way; inactive = no such curve, though single readings can be large or run the other way; the % refers to the signal ratio; note: potency is the fitted concentration of half-maximal effect). In a few lines:
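Agonist mode reporter screen: HepG2 cells with ARE-controlled beta-lactamase are incubated with test compounds for 16 h at 37 C, and beta-lactamase activity is measured as fluorescence of cleaved B/G FRET substrate.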

Experiment [16] can be described thus: qHTS assay for small molecule agonists of the antioxidant response element (ARE) signaling pathway - cell viability counter screen (AID 743203; calls by dose curve; note: potency is the fitted concentration of half-maximal effect; nearly all actives have a fitted effect of over 55% in size). The gist of the method: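 Compounds in DMSO were pinned onto ARE-bla HepG2 cells plated 5 hrs earlier at 2,000 cells/well. Sixteen hours later at 37C/5% CO2, CellTiter-Glo was added and luminescence measured after 30 min at room temperature.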

Experiment [17] in a line: qHTS assay for small molecule activators of the heat shock response signaling pathway - cell viability counter screen (AID 743209). Note: nearly all actives have a fitted effect of over 50% in size. The gist of the method:
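Counter screen for cytotoxicity in HeLa HSE-bla reporter cells. Treatment was 5 h at 37 C; viability was detected by luminescent ATP assay (CellTiter-Glo) in the same wells as the beta-lactamase read.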

Chain of Aromatase (Homo sapiens) (P11511 whole entry, looked up): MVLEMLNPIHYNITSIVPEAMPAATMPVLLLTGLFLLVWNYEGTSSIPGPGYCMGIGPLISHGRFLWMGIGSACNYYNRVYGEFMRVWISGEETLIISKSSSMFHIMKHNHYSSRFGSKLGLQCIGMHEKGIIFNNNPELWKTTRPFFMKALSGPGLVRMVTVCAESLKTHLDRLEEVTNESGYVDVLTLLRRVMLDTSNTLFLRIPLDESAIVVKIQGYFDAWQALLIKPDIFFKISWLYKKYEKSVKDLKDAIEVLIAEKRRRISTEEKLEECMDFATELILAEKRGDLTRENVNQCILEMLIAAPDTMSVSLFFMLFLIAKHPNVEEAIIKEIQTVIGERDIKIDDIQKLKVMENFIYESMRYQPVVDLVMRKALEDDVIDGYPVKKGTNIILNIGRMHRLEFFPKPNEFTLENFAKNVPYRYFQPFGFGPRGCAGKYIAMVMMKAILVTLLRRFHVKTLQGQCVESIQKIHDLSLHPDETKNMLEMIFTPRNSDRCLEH
Chain of Peroxisome proliferator-activated receptor gamma (Homo sapiens) (P37231 whole entry, looked up): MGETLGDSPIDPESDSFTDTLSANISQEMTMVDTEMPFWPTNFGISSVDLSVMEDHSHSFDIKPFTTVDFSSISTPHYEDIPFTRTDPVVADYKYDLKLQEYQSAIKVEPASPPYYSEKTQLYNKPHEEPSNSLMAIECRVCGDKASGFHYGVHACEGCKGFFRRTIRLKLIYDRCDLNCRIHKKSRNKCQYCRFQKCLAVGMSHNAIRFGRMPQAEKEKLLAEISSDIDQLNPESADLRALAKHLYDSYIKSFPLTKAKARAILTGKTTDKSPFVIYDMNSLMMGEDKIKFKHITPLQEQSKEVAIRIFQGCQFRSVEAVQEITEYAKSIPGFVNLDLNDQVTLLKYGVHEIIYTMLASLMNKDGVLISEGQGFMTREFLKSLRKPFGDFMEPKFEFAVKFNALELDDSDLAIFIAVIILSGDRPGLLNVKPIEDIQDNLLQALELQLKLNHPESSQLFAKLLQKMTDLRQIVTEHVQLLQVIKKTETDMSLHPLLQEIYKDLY

Consider `COc1cc2c(cc1O)CCN[C@]21CS[C@@H]2c3c(OC(C)=O)c(C)c4c(c3[C@H](COC1=O)N1[C@@H]2[C@H]2c3c(cc(C)c(OC)c3O)C[C@@H]([C@@H]1O)N2C)OCO4`, for which the Potency in [1] is 2.4 nM (active) and 4.3 nM (active); in experiment [2] it was 1.9 nM (active) and 2.7 nM (active); in [3], 33.8 nM [inconclusive] (active) and 49 nM [inconclusive] (active); in [5], 26.6 nM (active) and 43.3 nM (active); in experiment [6] it was 26.6 µM (active) and 13.7 µM (active); in [7] it was 29.8 nM (active) and 48.6 nM (active). Further, the Potency in experiment [8] was 24.3 µM (active); in experiment [9] it was 0.0168 µM (active). Further, the Potency result in experiment [4] is “inactive”.

`CCCCC[C@H](O)/C=C/[C@@H]1[C@@H](C/C=C\CCCC(=O)O)[C@@H](O)C[C@H]1O`: the Potency entry in experiment [1], in [10], in experiment [6], in [7], in experiment [8] and in experiment [12] was “inactive” throughout. The Potency entry in [9] and in [13] was “inactive” each time. Besides, the Potency in [11] is 29.8 µM (active).

In the case of `CC(=O)N(C)C`, the Potency entry in experiment [2] is “inactive”.

As to `O=C1CC[C@@H](C(=O)N[C@H]2C[C@@H]2c2ccccc2)N1`, the Potency entry in experiment [1], in [3], in [10], in experiment [4], in experiment [11] and in experiment [5] was “inactive” throughout. The Potency result in [6], in experiment [7], in experiment [8], in experiment [12], in experiment [9] and in experiment [13] was “inactive” in each case.

Turning to `NCC1CCC(C(=O)O)CC1` (centres undefined), the Potency result in experiment [2], in experiment [14], in experiment [3], in experiment [10], in experiment [4] and in [11] was “inactive” in each case. Further, the Potency entry in [5], in [6], in experiment [7], in experiment [8], in [9] and in experiment [13] was “inactive” in each case.

Regarding `CC(C)(Oc1ccc(C2CCCc3ccccc32)cc1)C(=O)O` (centres undefined), the Potency entry in experiment [2], in [14], in experiment [3], in experiment [10], in experiment [4] and in [5] was “inactive” throughout. Moreover, the Potency entry in experiment [6], in experiment [7], in experiment [8], in experiment [12] and in experiment [9] was “inactive” in each case. In addition, the Potency in experiment [11] was 18.8 µM (active); in experiment [13], 2.39 µM (active).

On to `C=C(Nc1ccc(OCC)cc1)Nc1ccc(OCC)cc1`, for which the Potency result in experiment [2], in [14], in experiment [3], in [10], in experiment [4] and in [11] was “inactive” throughout. Further, the Potency result in experiment [5], in experiment [6], in experiment [7], in [8], in [12] and in experiment [9] was “inactive” throughout. For the same compound, the Potency entry in experiment [13] is “inactive”.

Take `NC(=O)c1cc[n+](CC2=C(C(=O)O)N3C(=O)[C@@H](NC(=O)C(c4ccccc4)S(=O)(=O)[O-])[C@H]3SC2)cc1` (some centres undefined): the Potency entry in experiment [1], in experiment [14], in [10], in [6], in [7] and in [8] was “inactive” each time. In addition, the Potency entry in [12], in [9] and in experiment [13] was “inactive” throughout.

With `S=C1NC=NC2N=CNC12` (centres undefined), the Potency result in experiment [1], in experiment [14], in experiment [6], in experiment [7], in experiment [8] and in [9] was “inactive” in each case. In addition, in experiment [17], the Potency result is “inactive”. Also, the Potency was 11 µM (active) in experiment [10], 30.6 µM (active) in experiment [12], 4.86 µM (active) in experiment [15] and 8.63 µM (active) in experiment [16].
